Here are results for 40 molecules from PubChem BioAssay (EPA / NIEHS).

Records with an inconclusive call do not appear. Calls of active or inactive are those of the source. The calls were made as follows: active = hit-call score of the fitted dose curve at least 0.9, where 1 is the maximum; inconclusive = response in the unintended direction; inactive = score below 0.9.

In this assay the target is human Retinoid X Receptor beta (RXRb), RXRB (gene 6257) (UniProt P28702). As to the kind of experiment: ATG_RXRb_TRANS: Attagene TRANS-FACTORIAL HepG2 Assay for human Retinoid X Receptor beta (RXRb) (AID 2283013). The method, then: ATG_TRANS is a cell-based, multiplexed-readout assay that uses HepG2, a human liver cell line, with measurements taken at 24 hours after chemical dosing in a 24-well plate.ATG_RXRb_TRANS is one of 30 assay component(s) measured or calculated from the ATG_TRANS assay. It is designed to make measurements of mRNA induction, a form of inducible reporter, as detected with fluorescence intensity signals by Reverse transcription polymerase chain reaction (RT-PCR) and Capillary electrophoresis technology.Data from the assay component ATG_RXRb_TRANS was analyzed into 1 assay endpoint. This assay endpoint, ATG_RXRb_TRANS, was analyzed in the positive analysis fitting direction relative to DMSO as the negative control and baseline of activity. Using a type of inducible reporter, measures of mRNA for gain-of-signal activity can be used to understand the reporter gene at the transcription factor-level as they relate to the gene RXRB. Furthermore, this assay endpoint can be referred to as a primary readout, because this assay has produced multiple assay endpoints where this one serves a reporter gene function. To generalize the intended target to other relatable targets, this assay endpoint is annotated to the nuclear receptor intended target family, where the subfamily is non-steroidal.
Sequence of human Retinoid X Receptor beta (RXRb), RXRB (gene 6257) (P28702 whole entry, looked up): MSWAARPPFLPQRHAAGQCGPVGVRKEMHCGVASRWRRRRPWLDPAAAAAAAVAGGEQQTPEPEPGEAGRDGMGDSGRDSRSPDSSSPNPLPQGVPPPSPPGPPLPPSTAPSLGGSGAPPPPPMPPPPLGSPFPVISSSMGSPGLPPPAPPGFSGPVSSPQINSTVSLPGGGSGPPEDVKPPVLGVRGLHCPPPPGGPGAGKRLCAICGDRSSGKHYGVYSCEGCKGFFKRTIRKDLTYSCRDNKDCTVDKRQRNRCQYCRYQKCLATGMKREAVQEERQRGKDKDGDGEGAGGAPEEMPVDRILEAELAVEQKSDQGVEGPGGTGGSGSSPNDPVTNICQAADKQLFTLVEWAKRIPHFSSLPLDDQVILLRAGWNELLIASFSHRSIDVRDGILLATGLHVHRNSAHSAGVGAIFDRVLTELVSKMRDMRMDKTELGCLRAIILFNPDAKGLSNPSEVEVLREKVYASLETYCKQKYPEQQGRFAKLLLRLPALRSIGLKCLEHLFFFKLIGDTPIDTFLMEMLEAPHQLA
Human liver HepG2 cells are transiently transfected with multiple reporter transcription units (MRTUs) in 6-well plates using FuGene 6 reagent (Roche; 3 ml FuGene/1 mg DNA). The MRTU constructs are regulated by a cis-regulating element (promoter). […] A major difference between the CIS and TRANS system is that in CIS activities of endogenous TFs are measured, whereas the TRANS assay evaluates changes in activities of exogenous, chimeric NR-Gal4 proteins. […] At the end of 24 hour incubation, total RNA was isolated using TriZol reagent (Invitrogen). The isolated RNA is then reverse-transcribed using oligo(dT) primer and Mo-MLV reverse transcriptase (Invitrogen) with DNAse I (Ambion) treatment for 30 min. The one-tenth of the produced cDNA was amplified by PCR using Taq DNA polymerase (Invitrogen) and two reporter sequence-specific primers. The PCR products were fluorescently labeled by primer extension with 6-arboxyfluorescein (6-FAM) 5'-labeled reporter sequence-specific primer (2 min at 95 C, 20 s at 68 C and 10 min at 72 C) and these products were digested with 5U of HpaI (New England Biolabs) for 2h at 37 C. The fragments were purified using Qiaquick PCR columns (Qiagen), analyzed on an ABI 3130xL genetic analyzer (Applied Biosystems) with peak positions identified by using a set of X-rhodamine (ROX)-labeled MapMarker1000 molecular weight standards (BioVentures). The raw capillary electrophoresis data was processed using Attagraph software (Attagene).
As for `Cc1ccc(N/N=c2\c(=O)cc/c(=N/Nc3ccc(S(=O)(=O)O)cc3)c2=O)c(C)c1`, the molecule was classed as inactive.

`CCN(CC#N)c1cccc(C)c1`: the molecule was called inactive.

For the molecule `CC(=O)C=CC1C(C)=CCC(C)C1(C)C` (stereo not given), the AC50 (as a rule, the concentration giving half of the maximal activity seen) was 68.5 µM (active).

On to `CC(=O)CC(N)=O`, for which the outcome was inactive.

Turning to `CCC(C)OC(=O)c1ccc(O)cc1` (stereo not given), the AC50 was 70.8 µM (active).

For `C=CCOCC(O)CCl` (stereo not given), the outcome was inactive.

For the molecule `Cc1ccc(C2OC[C@@H]3OC(c4ccc(C)cc4)O[C@H]([C@H](O)CO)[C@@H]3O2)cc1` (stereo not given in full), the result was inactive.

With `CCCCC(CC)COC(=O)c1ccccc1O` (stereo not given), the outcome was inactive.

For `CCCCCCCCCCCSCC(=O)O`, the AC50 was 11.5 µM (active).

As to `CC(CC=O)c1ccccc1` (stereo not given), the molecule was classed as inactive.

With `O=C(O)CCCCCCCCCC(=O)O`, the call was inactive.

Take `O=c1c2ccccc2nnn1CCl`: the result was inactive.

Take `FC(F)=C(F)OC(F)(F)C(F)(F)C(F)(F)F`: the outcome was inactive.

Consider `O=c1cc(-c2ccccc2)oc2ccccc12`, for which the molecule was classed as inactive.

Take `CCC(CO)CO`: the molecule was called inactive.

As to `O=C1C=CC(=O)O1`, the outcome was inactive.

Take `Cc1ccc(C(C)c2ccc(C)c(C)c2)cc1C`: the molecule was classed as inactive.

Regarding `Cc1ccc2oc(=O)ccc2c1`, the outcome was inactive.

Regarding `C=CCOc1c(Br)cc(Br)cc1Br`, the half-maximal activity concentration (AC50) is 6.51 µM (active).

As to `CCCCCc1ccc(Cl)cc1`, the result was inactive.

`CCC(C)(C)C1CCCCC1OC(C)=O` (stereo not given): the AC50 is 74.1 µM (active).

On to `O=C(Nc1cccc(C(F)(F)F)c1)c1cc(Br)cc(Br)c1O`, for which the outcome was inactive.

Take `CCCCCCCCCCCCCCCC[N+](C)(C)CC`: the concentration at half-maximal activity (AC50) was 13 µM (active).

As for `Cc1cnc(NC(=O)C2=C(O)c3ccccc3S(=O)(=O)N2C)s1`, the outcome was inactive.

Consider `Cc1cc(O)c(Cl)c(C)c1Cl`, for which the molecule was classed as inactive.

On to `CC(C)(C)C1CCCCC1=O` (stereo not given), for which the concentration at half-maximal activity (AC50) was 91.4 µM (active).

As for `CCCc1ccc(OC)cc1`, the molecule was classed as inactive.

Take `Cc1ccc(OC(=O)CC(C)C)cc1`: the result was inactive.

As to `O=C1Nc2ccccc2C1(c1ccc(O)cc1)c1ccc(O)cc1`, the molecule was classed as inactive.

Turning to `O=C(Nc1ccccc1)c1ccccc1O`, the molecule was called inactive.

`O=S1(=O)OC(c2ccc(O)cc2)(c2ccc(O)cc2)c2ccccc21`: the call was inactive.

`Cc1cccc(C(=O)O)c1`: the result was inactive.

For `COCc1c(C(C)C)nc(C(C)C)c(/C=C/[C@@H](O)C[C@@H](O)CC(=O)O)c1-c1ccc(F)cc1`, the outcome was inactive.

With `Cc1c(C)c([N+](=O)[O-])c(C(C)(C)C)c([N+](=O)[O-])c1C`, the AC50 was 1.7 µM (active).

For `CC(=O)c1ccc2c(c1)CCCC2`, the AC50 is 42.9 µM (active).

On to `O=CN1CCCCC1`, for which the call was inactive.

Take `NC(=O)C1CO1` (stereo not given): the molecule was called inactive.

Take `CC(C)(C)C(=O)C=Cc1ccc(Cl)cc1`: the half-maximal activity concentration (AC50) was 24.4 µM (active).

Regarding `CC(C)=CCCC(C)C=O` (stereo not given), the result was inactive.

As for `CC(=O)OC1C2(C)CCC(C2)C1(C)C` (stereo not given), the molecule was classed as inactive.
